Results filed as inconclusive are left out. Activity calls are given as the source filed them. Calls follow the shape of the dose curve; as a rule, active = well fitted inhibition curve with a large enough effect; inconclusive = small, poorly fitted or top-dose-only effect; inactive = flat fitted curve, though single readings scatter.
What was measured:
PAD = test: qHTS profiling for inhibitors of Plasmodium falciparum proliferation (AID 504749); also: potency is read from the fitted curve at half-maximal effect; settings: P. falciparum in erythrocytes, SYBR Green DNA, 72 h; series mostly up to 28.7 µM
Method in brief: (§1)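 P. falciparum-infected erythrocytes (0.3% parasitemia, 2.5% hematocrit final) were exposed to compounds for 72 h at 37 C in 5% CO2, then lysed with SYBR Green buffer overnight at room temperature; parasite DNA fluorescence was normalized to artemisinin and DMSO controls.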

PC15 = test: as above; settings: P. falciparum in erythrocytes, SYBR Green DNA, 72 h; series mostly up to 28.7 µM
Method in brief: as §1

SC27B = test: as above; settings: P. falciparum in erythrocytes, SYBR Green DNA, 72 h; series mostly up to 28.7 µM
Method in brief: as §1

TAB113 = test: as above; settings: P. falciparum in erythrocytes, SYBR Green DNA, 72 h; series mostly up to 28.7 µM
Method in brief: as §1

TAB165 = test: as above; settings: P. falciparum in erythrocytes, SYBR Green DNA, 72 h; series mostly up to 28.7 µM
Method in brief: as §1

W2 = test: as above; settings: P. falciparum in erythrocytes, SYBR Green DNA, 72 h; series mostly up to 28.7 µM
Method in brief: as §1

CRL-7250 = normal cell line; test: Cytotoxic Profiling of Annotated Libraries Using Quantitative High-Throughput Screening (AID 1296008); settings: Five cell lines viability, CellTiter-Glo ATP luminescence, 48-72 h; max response: active compounds read low; as to max response: % is scaled to controls: 0 for no effect and ±100 for the full control effect
Method in brief: (§2)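 Compounds were pin-transferred onto cells and incubated 48 or 72 hr at 37 degree Celsius, 95% humidity. CellTiter-Glo was added, plates sat 10 min at room temperature, then ATP-coupled luminescence was imaged as the viability read-out.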

HaCat [1] = test: as above; settings: Five cell lines viability, CellTiter-Glo ATP luminescence, 48-72 h; max response: active compounds read low
Method in brief: as §2

NIH3T3 = test: as above; settings: Five cell lines viability, CellTiter-Glo ATP luminescence, 48-72 h; max response: active compounds read low
Method in brief: as §2

HACAT [2] = test: qHTS assay to identify novel small-molecules to repurpose for Merkel cell carcinoma treatment (AID 1296009); settings: MCC and control cell lines, CellTiter-Glo viability, 72 h; at 44.8 µM (top of the series) unless noted
Method in brief: (§3)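 Cells exposed to NPC (8-point) and MIPE (11-point) compound dilutions for 72 hr at 37 degree celsius; viability read by CellTiter-Glo luminescence, normalized to no-cell and DMSO in-plate controls.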

MCC-13 = test: as above; settings: MCC and control cell lines, CellTiter-Glo viability, 72 h; series mostly up to 46 µM
Method in brief: as §3

MCC-26 = test: as above; settings: MCC and control cell lines, CellTiter-Glo viability, 72 h; series mostly up to 46 µM
Method in brief: as §3

MKL-1 = test: as above; settings: MCC and control cell lines, CellTiter-Glo viability, 72 h; series mostly up to 46 µM
Method in brief: as §3

P94_40 = test: qHTS profiling for inhibitors of Plasmodium falciparum proliferation (AID 504749); also: potency is read from the fitted curve at half-maximal effect; settings: P. falciparum in erythrocytes, SYBR Green DNA, 72 h; series mostly up to 28.7 µM
Method in brief: as §1

KB-3-1 = test: Cytotoxic Profiling of Annotated Libraries Using Quantitative High-Throughput Screening (AID 1296008); settings: Five cell lines viability, CellTiter-Glo ATP luminescence, 48-72 h; max response: active compounds read low; as to max response: % is scaled to controls: 0 for no effect and ±100 for the full control effect
Method in brief: as §2

PC26 = test: qHTS profiling for inhibitors of Plasmodium falciparum proliferation (AID 504749); also: potency is read from the fitted curve at half-maximal effect; settings: P. falciparum in erythrocytes, SYBR Green DNA, 72 h; series mostly up to 28.7 µM
Method in brief: as §1

PC49 = test: as above; settings: P. falciparum in erythrocytes, SYBR Green DNA, 72 h; series mostly up to 28.7 µM
Method in brief: as §1

TAB109 = test: as above; settings: P. falciparum in erythrocytes, SYBR Green DNA, 72 h; series mostly up to 28.7 µM
Method in brief: as §1

HEK293 = test: Cytotoxic Profiling of Annotated Libraries Using Quantitative High-Throughput Screening (AID 1296008); settings: Five cell lines viability, CellTiter-Glo ATP luminescence, 48-72 h; max response: active compounds read low; as to max response: % is scaled to controls: 0 for no effect and ±100 for the full control effect
Method in brief: as §2

HEK293T = test: qHTS assay to identify novel small-molecules to repurpose for Merkel cell carcinoma treatment (AID 1296009); settings: MCC and control cell lines, CellTiter-Glo viability, 72 h; at 44.8 µM (top of the series) unless noted
Method in brief: as §3
Also: nearly all actives have a fitted effect of over 60% in size.

OC(CCN1CCCCC1)(c1ccccc1)C1CCCCC1 (stereo unspecified)
active: Potency (W2) 6.01 µM
inactive: Potency (PAD) | Potency (PC15) | Potency (SC27B) | Potency (TAB113) | Potency (TAB165) | outcome (CRL-7250) | outcome (HaCat [1]) | max response (NIH3T3) -0.663% | outcome (HACAT [2]) | Potency (MCC-13) | Potency (MCC-26) | Potency (MKL-1)

CCOC(=O)C1=C(C)NC(C)=C(C(=O)OC)C1c1cccc([N+](=O)[O-])c1 (stereo unspecified)
active: Potency (P94_40) 11.2 µM | Potency (SC27B) 12.6 µM | Potency (TAB165) 10 µM
inactive: outcome (CRL-7250) | outcome (HaCat [1]) | max response (KB-3-1) -12.8% | max response (NIH3T3) -0.464% | outcome (HACAT [2]) | Potency (MCC-13) | Potency (MCC-26) | Potency (MKL-1)

COc1ccc2c(c1OC)C(=O)O[C@@H]2[C@H]1c2c(cc3c(c2OC)OCO3)CCN1C
inactive: max response (CRL-7250) 4.94% | max response (KB-3-1) -12.5% | max response (NIH3T3) -0.798% | Potency (MCC-13) | Potency (MCC-26) | Potency (MKL-1)

C[N+](C)(C)CCOC(N)=O
inactive: Potency (P94_40) | Potency (PAD) | Potency (PC15) | Potency (PC26) | Potency (PC49) | Potency (SC27B) | Potency (TAB109) | Potency (TAB113) | Potency (TAB165) | Potency (W2) | max response (CRL-7250) 1.41% | outcome (HEK293) | max response (NIH3T3) -0.0921% | outcome (HEK293T) | Potency (MCC-13) | Potency (MCC-26) | Potency (MKL-1)

Cc1nnc(SCC2=C(C(=O)O)N3C(=O)[C@@H](NC(=O)Cn4cnnn4)[C@H]3SC2)s1
inactive: Potency (P94_40) | Potency (PAD) | Potency (PC15) | Potency (PC26) | Potency (PC49) | Potency (SC27B) | Potency (TAB109) | Potency (TAB113) | Potency (TAB165) | Potency (W2) | outcome (HEK293) | outcome (HaCat [1]) | max response (KB-3-1) 4.46% | max response (NIH3T3) -2.45% | outcome (HACAT [2]) | outcome (HEK293T) | Potency (MCC-13) | Potency (MCC-26) | Potency (MKL-1)

C[C@]12CCC(=O)C=C1CC[C@@H]1[C@@H]2CC[C@@]2(C)[C@H]1CC[C@]2(O)C(=O)CO
inactive: Potency (P94_40) | Potency (PAD) | Potency (PC15) | Potency (PC49) | Potency (SC27B) | Potency (TAB109) | Potency (TAB113) | Potency (TAB165) | Potency (W2) | max response (CRL-7250) -9.98% | max response (HaCat [1]) -3.7% | max response (KB-3-1) -11.6% | max response (NIH3T3) -17.4% | Potency (MCC-13) | Potency (MCC-26) | Potency (MKL-1)

O=C(CCCN1CCC(O)(c2cccc(C(F)(F)F)c2)CC1)c1ccc(F)cc1
inactive: max response (CRL-7250) -19.1% | max response (HaCat [1]) 0.0234% | Potency (MCC-13) | Potency (MCC-26) | Potency (MKL-1)
active: Potency (P94_40) 8.91 µM | Potency (PAD) 10 µM | Potency (PC49) 7.94 µM | Potency (SC27B) 11.2 µM | Potency (TAB109) 8.91 µM | Potency (TAB113) 12.6 µM | Potency (TAB165) 7.94 µM | Potency (W2) 2.69 µM

CC(=O)[C@@]1(O)CC[C@H]2[C@@H]3CCC4=CC(=O)CC[C@]4(C)[C@H]3CC[C@@]21C
inactive: Potency (P94_40) | Potency (PAD) | Potency (PC15) | Potency (PC26) | Potency (PC49) | Potency (SC27B) | Potency (TAB109) | Potency (TAB113) | Potency (TAB165) | Potency (W2) | outcome (CRL-7250) | max response (HaCat [1]) 1.18% | max response (NIH3T3) 2.18% | Potency (MCC-13) | Potency (MCC-26) | Potency (MKL-1)

COc1ccc(CN(CCN(C)C)c2ccccn2)cc1
inactive: Potency (P94_40) | Potency (PAD) | Potency (PC15) | Potency (PC26) | Potency (TAB113) | Potency (TAB165) | max response (CRL-7250) 1.58% | outcome (HaCat [1]) | max response (NIH3T3) 2.14% | outcome (HACAT [2]) | Potency (MCC-13) | Potency (MCC-26) | Potency (MKL-1)
active: Potency (PC49) 0.178 µM | Potency (W2) 7.57 µM

— PubChem BioAssay (NCATS)
